PubChem BioAssay AID540313 (Sanford-Burnham Center for Chemical Genomics, 2011)
Where “and” joins values, the source holds several entries; their conditions need not be identical. Equal values may be shown once. Among all 2,500 compounds or so, fewer than 10 were called active.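 The calls were made as follows: active = inhibition of at least 30% at 20 µM; inactive = the rest.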 These entries were drawn from the full list.

Experiment: colorimetric readout interference by compounds, confirmation, artefact control for Scp-1 inhibitor project, biochemical, single concentration (AID 540313);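 also: compounds added after enzyme reaction finished so only phosphate colour detection is probed; plate controls were DMSO wells with completed Scp-1 reaction for no effect and substrate wells lacking enzyme for full effect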
Conditions: Colorimetric interference counterscreen, malachite green absorbance 630 nm; at 20 µM; active compounds read high

| Compound | apparent inhibition (interference) |
| --- | --- |
| O=C(N/N=C/c1ccco1)c1ccc(C(=O)N/N=C/c2ccco2)o1 | -14.2% (inactive) |
| C[N+](C)(C)CCNC(=O)c1cc[n+](Cc2ccccc2)c(/C=N/O)c1 | -12% (inactive) |
| Cc1cc(C(=O)OCC(=O)NCc2ccco2)c(C)n1-c1ccccc1 | -9.53% (inactive) |
| COc1cc(Cl)cc(C2NC(=O)NC(C)=C2C(=O)NCc2ccccc2)c1O (stereo not drawn) | -16.4% (inactive) and -17.8% (inactive) |
| O=C(COC(=O)c1cnc(Cl)c(Cl)c1)NCc1ccco1 | -17.8% (inactive) |
| O=C(COC(=O)c1ccccc1O)NCc1ccco1 | -13.4% (inactive) |
| COc1cccc(CC(=O)OCC(=O)NCc2ccc3c(c2)OCO3)c1 | -8.18% (inactive) |
| CC(C)CCOc1ccc(C(=O)C[N+]2(C)CCOCC2)cc1 | -0.2% (inactive) |
| CO/N=C(\C(=O)N[C@@H]1C(=O)N2C(C(=O)O)=C(COC(C)=O)CS[C@H]12)c1csc(N)n1 (stereo in doubt) | -15.6% (inactive) |
| O=c1[nH]n(-c2ccc([N+](=O)[O-])cc2)c(=O)c2ccccc12 | -12.9% (inactive) |
| CCCCCN1CC(O)=C(c2nc(-c3ccc(Cl)cc3)cs2)C1=N | -5.98% (inactive) |
| CC(=O)Nc1ccccc1Sc1ccc2c3c(cccc13)C(=O)N(c1ccc(C)cc1)C2=O | -10.1% (inactive) |
| Cc1ccc(C2(C)NC(=O)N(CC(=O)Nc3ccccc3C(=O)N3CCCCC3)C2=O)cc1 (stereo not drawn) | -11.4% (inactive) |
| O=C1CCC(CCC(=O)N2CCCC(C(=O)c3ccc(Cl)cc3)C2)=NN1 (stereo not drawn) | -3.23% (inactive) |
| Cc1ccc(NC(=O)COC(=O)C2C3CC4OC(=O)C2C4C3)cc1Cl (stereo not drawn) | -4.6% (inactive) |
| CC(C)c1ccc(NC(=S)NNc2ccc(Cl)c(C(=O)O)c2)cc1 | -8.44% (inactive) |
| COc1ccc(Cl)cc1NC(=O)CCS(=O)(=O)c1ccc(Br)cc1 | -18.6% (inactive) |

| Compound | apparent inhibition (interference) |
| --- | --- |
| CS(=O)(=O)C1=NN2C(=N)/C(=C\c3ccc(OCCOc4ccccc4)cc3)C(=O)N=C2S1 | -4.6% (inactive) |
| CC[n+]1c(C)n(-c2ccccc2)c2ccc(NC(C)=O)cc21 | -13.9% (inactive) |
| Cc1ccc(NC(=O)c2cc(-c3ccc(C)o3)nc3ccccc23)nc1 | -3.5% (inactive) |
| O=C(Nc1cccnc1)c1cc2cc(Br)ccc2oc1=O | -8.18% (inactive) |
| C[C@H](CO)N1C[C@H](C)[C@@H](CN(C)C(=O)NC2CCCCC2)Oc2ccc(NC(=O)c3ccncc3)cc2C1=O | -14.8% (inactive) |
| O=C(Nc1cccc(F)c1)c1cc(-c2ccco2)nc2ccccc12 | -4.88% (inactive) |
| COc1ccc(NC(=O)CN(C)C(=O)/C=C/c2cn(Cc3ccccc3)nc2-c2cccnc2)cc1 | -11.7% (inactive) |
| Cc1ccn2c(=O)nc(SCC(=O)NCc3ccc4c(c3)OCO4)nc2c1 | -8.16% (inactive) |
| N#Cc1ccccc1CN1C(=O)S/C(=C/c2cccn2-c2cccc(C(=O)O)c2)C1=O | -14.7% (inactive) |
| Cc1ccc(CCNC(=O)c2ccc3nc4ccccc4c(=O)n3c2)cc1 | 0.61% (inactive) |
| Cc1ccc(SCC(=O)NC(=O)NCc2ccco2)c(C)c1 | -4.05% (inactive) |
| O=C(COC(=O)c1ccc(F)cc1F)Nc1ncccn1 | -16.9% (inactive) |
| CNS(=O)(=O)c1cccc(C(=O)OCC(=O)N2c3ccccc3NC(=O)C2(C)C)c1 | -15.3% (inactive) |
| COc1cccc2cc(-c3cc(=O)oc4cc(C)c(O)cc34)oc12 | -23.3% (inactive) |
| COC(=O)c1ccccc1NC(=O)C1(S(=O)(=O)c2ccc(Cl)cc2)CC1 | -20.5% (inactive) |
| O=C(CCC(=O)N/N=C/c1ccc(Br)o1)N/N=C/c1ccc(Br)o1 | -16.4% (inactive) |
